DT40 TDP1 CPT = DT40-hTDP1 cell growth loss with CPT | AID 686979 | Potency, µM (titrated, usually from 46.2 µM), hits mostly inhibitors | 420,000 tested, 12% active | chicken DT40 Tdp1-/-;hTDP1 cells + 20 nM CPT, ATP luminescence, 48 h; note: nearly all actives have a fitted effect of over 55% in size
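Chicken DT40 Tdp1-/- cells complemented with human TDP1, 400 cells/well, exposed to compounds plus 20 nM camptothecin for at least 48 h at 37 C; viability read as ATP content by CellTiter-Glo luminescence.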
HT1080NT lethal = kills 2HG-producing HT-1080-NT fibrosarcoma cells; HT-1080-NT fibrosarcoma viability, CellTiter-Glo ATP luminescence, 48 h; Potency, µM (highest dose often 46.1 µM), usual class: cytotoxic; 360,000 tested, 1.6% active;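 note: NT is the 2HG producing partner of a matched IDH1 knockdown line; nearly all actives have a fitted effect of over 55% in size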
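HT-1080-NT fibrosarcoma cells (2HG-overproducing), 750 cells/well in RPMI with 5% FBS, dosed after 2 h and incubated 48 h at 37C. CellTiter-Glo luminescence normalized to DMSO and no-cell wells; concentration-response curves fitted and classed.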
TDP1 cell noCPT = qHTS for Inhibitors of human tyrosyl-DNA phosphodiesterase 1 (TDP1): qHTS in cells in absence of CPT; DT40 Tdp1-/- hTDP1 cells, no CPT, ATP luminescence, 48 h; Potency, µM (top dose mostly 46.2 µM), hits mostly inhibitors; 420,000 tested, 15% active; AID 686978, 2013; note: nearly all actives have a fitted effect of over 55% in size
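DT40 Tdp1-/-;hTDP1 cells, no CPT (DMSO vehicle only), 400 cells/well; compounds pin-transferred; ≥48 hr, 37 °C; CellTiter-Glo 30 min RT dark, luminescence read.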
IL1B secr inh = inflammasome signaling inhibition, IL-1 beta readout; AID 743279; activity change, % at 57.5 µM; 360,000 tested, 4.7% active; THP-1 LPS/ATP IL-1B secretion, AlphaLISA, 16 h; active compounds read low; in the data active = activity change below about -50%; inconclusive = mostly about -30% to -49%
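THP-1 cells pretreated 1 hr with compounds (up to 57.5 uM final), then stimulated with LPS (250 ng/mL final) plus ATP (1.25 mM final); secreted IL-1B measured by AlphaLISA after 16 hr, decreased signal indicating inhibition.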
HT1080 IDH1KD tx = kills HT-1080 cells with IDH1 knockdown | Potency, µM (top dose mostly 46.1 µM), hits mostly cytotoxic | 360,000 tested, 2% active | AID 686971 | HT-1080 IDH1 knockdown viability, ATP luminescence, 48 h
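CellTiter-Glo luminescence after 48 h compound exposure at 37 degrees C of IDH1-knockdown HT-1080 cells in 5% FBS RPMI. %Activity scaled between DMSO wells and cell-free media wells, with curves fitted and assigned curve classes.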
Numbers stand for hits; 0 = inactive; ? = inconclusive; - = not tested or not shown; [ ] = another dose, or the depositor's remark. Most compounds without a hit are left out; they make up all but 19% or so of the library. Unless noted, calls come from the whole dose curve; as a rule, active = well fitted curve in the direction sought with a large enough effect; inconclusive = small, poorly fitted or top-dose-only effect, or another doubt; inactive = no such curve, though single readings can be large; an effect the other way counts as inactive or inconclusive.

SMILES	DT40 TDP1 CPT	HT1080NT lethal	TDP1 cell noCPT	IL1B secr inh	HT1080 IDH1KD tx
CCN(C[C@H]1N[C@@](Cc2ccccc2)(C(=O)OC)[C@H]2C(=O)N(Cc3ccccc3)C(=O)[C@@H]12)S(=O)(=O)c1ccc(C(F)(F)F)cc1	?	0	?	0	0
CC12CCC(C(=O)N(Cc3ccccc3)Cc3ccccc3)(OC1=O)C2(C)C (centres undefined)	18µM	0	?	0	0
CCOc1ccc(NC(=O)Nc2cc(-c3ccccc3)sc2C(=O)OC)cc1	?	0	?	0	0
CCOC(=O)COc1cccc2c(=O)n(CC(=O)NCCc3ccccc3)ccc12	0	0	0	0	0
COc1ccccc1NS(=O)(=O)c1cc(C(=O)N2CC(C)CC(C)C2)ccc1C (centres undefined)	?	0	20.6µM	0	0
O=C(C[n+]1ccccc1)Nc1ccc(Cl)c([N+](=O)[O-])c1	0	0	0	0	0
CC(=O)C(=Cc1ccccc1)c1ccccc1	?	0	0	0	0
C[C@]12c3[nH]c4ccc(Cl)cc4c3CCN1C(=O)[C@@H](CC(=O)NCc1ccco1)C[C@@H]2C(=O)N1CCCCC1	6.5µM	0	5.8µM	-55	?
Cc1ccc(Nc2nc(N)c([N+](=O)[O-])c(N3CCOCC3)n2)cc1C	23µM	0	21µM	0	0
O=C(Nc1cccc(Br)c1)c1cccc(OC(=S)N2CCOCC2)c1	?	0	?	-66.8	?
CC(=O)c1sc(=S)n(-c2ccc(Cl)cc2)c1C	18.4µM	0	?	0	0
CCOC(=O)c1[nH]c2c(c1C)C(=O)CC(c1ccc(OC)c(OC)c1)C2 (centres undefined)	0	0	0	0	0
CCCSCCCNC(=O)CN1C(=O)COc2ccc(S(=O)(=O)N3CCCC3)cc21	0	?	0	0	0
CN(C)c1ccc(C(=O)N/N=C/c2cc(Br)cc(Br)c2O)cc1	6.5µM	?	12µM	0	?
OC1(c2ccc(OC(F)F)cc2)CSC(=Nc2cccnc2)N1C1CC1 (centres undefined)	21µM	0	16µM	?	?
O=C(COc1ccc(F)cc1)N1CCCCCCC1	0	0	0	0	0
COc1ccc([N+](=O)[O-])cc1N(CC(O)CN1C(=O)NC(C)(C)C1=O)S(=O)(=O)c1ccccc1 (centres undefined)	0	0	0	0	0
C=CCc1c(C)nc(-c2ccccc2)nc1Nc1ccccc1O	?	?	?	0	16µM
CCC(=O)N(C)C[C@H]1Oc2cc(-c3ccccc3F)ccc2S(=O)(=O)N([C@H](C)CO)C[C@H]1C	?	0	?	0	0
CCC1CCCCN1S(=O)(=O)c1ccc(-n2cnnn2)c(C)c1 (centres undefined)	0	0	0	0	0
CC(=O)c1ccc(-c2c(C)cc3oc(=O)cc(-c4ccccc4)c3c2C)cc1	18µM	0	23µM	0	0
COc1ccc(-c2nc(SCC(=O)Nc3ccc4c(c3)OCCO4)c(-c3ccc(C)cc3)[nH]2)cc1OC	?	-	18µM	-	-
O=C(Nc1cc(NC(=O)c2ccccc2Cl)ccc1Cl)c1ccccc1	?	-	21µM	-	-
CC(C)(C)c1ccc(S(=O)(=O)/C=C\C#N)cc1	0.47µM	-	0.53µM	-	-
COc1ccc(CCN2CCCn3c2nc2c3c(=O)[nH]c(=O)n2C)cc1OC	25.9µM	?	7.31µM	0	18.4µM
SMILES	DT40 TDP1 CPT	HT1080NT lethal	TDP1 cell noCPT	IL1B secr inh	HT1080 IDH1KD tx
C=CCNC(=S)NNC(=O)COc1ccc2cc(Br)ccc2c1	?	0	8.2µM	?	0
OC(c1ccc(F)cc1)c1nc(-c2cccc(F)c2)cs1 (centres undefined)	?	0	?	0	0
Cc1cc(C)nc(NC(=NCCc2c[nH]c3ccccc23)NC(=O)Nc2cccc([N+](=O)[O-])c2)n1	13µM	0	7.31µM	0	0
NCCNc1ccc(C(=O)N2c3ccccc3Sc3ccccc32)cc1[N+](=O)[O-]	18.4µM	?	18.4µM	-92.2	16.4µM
CC1CCC(NC(=O)c2cc(S(=O)(=O)N3CCCCC3)ccc2N2CCOCC2)CC1 (centres undefined)	?	0	?	0	0
C(=N\Nc1nc(-c2ccccc2)cs1)/c1ccco1	21µM	0	15µM	0	0
O=c1c(Br)c(Br)cnn1-c1ccccc1	4.1µM	2.9µM	3.7µM	-106	4.1µM
